From PubChem BioAssay (NCI)
Several values for one entry are separate records, joined by “and”; a condition that tells them apart may be missing. Equal values may be shown once. This is part of a sample that, as a whole, favours compounds with a hit. Of some 83,000 tested, about 20% had one in any assay.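 Method: cells in 96-well plates; compound added at one concentration; 48 h incubation; percent growth measured; values under 10 scored active.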 Activity calls are given as the source filed them.

System: KM12 colon
Assay: NCI-60 one-dose screen, 48 h (100 = growth as untreated, 0 = no growth, -100 = all killed)
Details: 0.01 µM
Method: Growth inhibition of the KM12 human tumor cell line is measured as a screen for anti-cancer activity. Cells are grown in 96 well plates and exposed to the test compound for 48 hours. Compounds are tested at a single concentration, which is 10^-5 M for most compounds. The reported endpoint is percent growth (GI% or GIPRCNT), where numbers from 0 - 100% represent growth inhibition, and numbers from -100% - 0 represent cell death. For example, a value of 40 represents 60% growth inhibition. A value of 0 means no net growth occurred over the course of the experiment. A value of -40 indicates 40% of cells at the beginning of the experiment died by the end of the experiment. A value of -100 means all cells are dead at the end of the experiment.
NCI-60 Human Tumor Cell Lines Screen was performed using the standard one-dose NCI protocol, which is described in more detail at https://dtp.cancer.gov/discovery_development/nci-60/default.htm.
Compounds with GIPRCNT values below 10 were considered active. Activity score was based on GIPRCNT using the following formula: […]
Score is 0 for GIPRCNT values of 100 or above, 50 for GIPRCNT values of 0, and 100 for GIPRCNT values of -100.

Q: CC(=O)O[C@H]1C(=O)[C@@]2(C)[C@H]([C@H](OC(=O)c3ccccc3)[C@]3(O)C[C@H](OC(=O)[C@H](O)[C@@H](NC(=O)c4ccccc4)c4ccccc4)C(C)=C1C3(C)C)[C@]1(OC(C)=O)CO[C@@H]1C[C@@H]2O was tested. Which growth did it give?
A: 10.6% (inactive)

Same assay, conditions: 2.5 µM

Q: How did the growth turn out when CC(=O)O[C@H]1C(=O)[C@@]2(C)[C@H]([C@H](OC(=O)c3ccccc3)[C@]3(O)C[C@H](OC(=O)[C@H](O)[C@@H](NC(=O)c4ccccc4)c4ccccc4)C(C)=C1C3(C)C)[C@]1(OC(C)=O)CO[C@@H]1C[C@@H]2O was run?
A: 1.85% (active)

Same assay, conditions: 5 µM

Q: With CC(=O)O[C@H]1C(=O)[C@@]2(C)[C@H]([C@H](OC(=O)c3ccccc3)[C@]3(O)C[C@H](OC(=O)[C@H](O)[C@@H](NC(=O)c4ccccc4)c4ccccc4)C(C)=C1C3(C)C)[C@]1(OC(C)=O)CO[C@@H]1C[C@@H]2O as the molecule, how does the growth read?
A: 4.45% (active)

Same assay, conditions: 10 µM

Q: N#CC(=C1C=CC(=NO)C=C1)c1ccccc1 was tested. Which growth did it give?
A: -57% (active)

Q: Cc1cc(Cl)ccc1NC(=O)/C(Cl)=C1/Sc2ccccc2NC1=O was tested. Which growth did it give?
A: 96.4% (inactive)

Q: For CN(C)c1ccc(/C=C/c2ccnc3ccccc23)cc1N, which growth is on record?
A: 61.5% (inactive)

Q: How did the growth turn out when O=C(CNS(=O)(=O)Cc1ccccc1)NNc1ccccc1 was run?
A: 15% (inactive)

Q: Which growth does the source give for O=[N+]([O-])c1cc(S(=O)(=O)Nc2ccccc2)ccc1Cl here?
A: 98.5% (inactive)

Q: How did the growth turn out when N#C/C(=C/N1C(=O)/C(=C/c2ccc([N+](=O)[O-])cc2)SC1=S)c1nc2ccccc2s1 was run?
A: 89.7% (inactive)

Q: How did the growth turn out when S=C1SCN(CCc2ccccc2)CN1CCc1ccccc1 was run?
A: 96.8% (inactive)

Q: How did the growth turn out when CN(C)CCNc1cccc2sc3ccc(O)cc3c(=O)c12 was run?
A: 24.7% (inactive)

Q: How did the growth turn out when O=S(=O)(c1cc(Cl)ccc1O)c1cc(Cl)ccc1O was run?
A: 98.1% (inactive)

Q: Which growth does the source give for CCC(C)(c1ccc(O)c(C)c1)c1ccc(O)c(C)c1 here?
A: 94.6% (inactive)

Q: For Cc1cc(C)c(N2C(=O)CC(Sc3ccccc3N)C2=O)c(C)c1 (stereo not given), which growth is on record?
A: 50.9% (inactive)

Q: CN(CC(=O)O)c1ccc(/C=C/c2ccnc3ccccc23)cc1 was tested. Which growth did it give?
A: 85.2% (inactive)

Q: For COc1cccc(C(c2cc3c(cc2O)OCO3)N2CCOCC2)c1OC (stereo not given), which growth is on record?
A: 108% (inactive)

Q: Which growth does the source give for COc1ccc(C(C#N)=C2C=CC(=NO)C=C2)cc1 here?
A: -24.7% (active)

Q: CCC(=O)Oc1ccc(/C=N/NC(N)=S)nc1 was tested. Which growth did it give?
A: 60.5% (inactive)

Q: For O=C1C=CC(=O)N1c1ccc(N2C(=O)C=CC2=O)cc1, which growth is on record?
A: 113% (inactive)

Q: Which growth does the source give for COc1ccc2c(c1)[nH]c1c(/C=C/c3ccccc3)nccc12 here?
A: 71.1% (inactive)

Q: For O=C1C(Cl)=C(Cl)C(Cl)(Cl)C(Cl)C1(Cl)Cl (stereo not given), which growth is on record?
A: 109% (inactive)

Q: Which growth does the source give for S=P(N1CC1)(N1CC1)N1CC1 here?
A: 111% (inactive) and 104% (inactive)

Q: For CC(=O)O[C@H]1C(=O)[C@@]2(C)[C@H]([C@H](OC(=O)c3ccccc3)[C@]3(O)C[C@H](OC(=O)[C@H](O)[C@@H](NC(=O)c4ccccc4)c4ccccc4)C(C)=C1C3(C)C)[C@]1(OC(C)=O)CO[C@@H]1C[C@@H]2O, which growth is on record?
A: 2.94% (active) and 10.9% (inactive)

Q: ClCCn1c(CCl)nc2ccc(Cl)cc21 was tested. Which growth did it give?
A: -43% (active)

Q: For O=C(O)c1ccccc1.[Ag], which growth is on record?
A: 89.3% (inactive)

Q: With Cc1cc(O)c2c(c1O)C(=O)C13C(=C2O)C(=O)C2C(O)C1C1C(O)C3C(=O)C3=C(O)c4c(O)cc(C)c(O)c4C(=O)C321 (stereo not given) as the molecule, how does the growth read?
A: -53.3% (active)

Q: With O=Nc1ccc(Nc2ccccc2)cc1 as the molecule, how does the growth read?
A: 93.3% (inactive)

Q: For COc1ccc(N)c2c1C(=O)c1ccccc1C2=O, which growth is on record?
A: 102% (inactive)

Q: For O=c1[nH]cc(/C=N\Nc2ccccc2)c(=O)[nH]1, which growth is on record?
A: 37.9% (inactive)

Q: How did the growth turn out when Cn1c2nc3ccccc3c-2nc2ccccc21 was run?
A: 92.4% (inactive) and 83.5% (inactive)

Q: Which growth does the source give for CCOC(=O)[C@]1(Br)CC[C@@]1(Br)C(=O)OCC here?
A: 142% (inactive)

Q: How did the growth turn out when O=C1c2cccc3cc([N+](=O)[O-])cc(c23)C(=O)N1CCN1CCCC1 was run?
A: 1.61% (active)

Q: Which growth does the source give for Cn1ncc2cc3c(Nc4ccc(Cl)cc4)cccc3nc21 here?
A: 90.8% (inactive)

Q: Which growth does the source give for Nc1nc(N)c2cc(Sc3ccc4ccccc4c3)ccc2n1 here?
A: 23.8% (inactive)

Q: How did the growth turn out when Cc1cc(N=C2C=CC(=[N+](C)C)C=C2)c(N)cc1N was run?
A: 89% (inactive)

Q: With COc1cc(N)ccc1Nc1c2ccccc2nc2ccccc12 as the molecule, how does the growth read?
A: 36.2% (inactive)

Q: CC[C@@]1(OC(=O)CN(C)C)C(=O)OCc2c1cc1n(c2=O)Cc2cc3c(N)cccc3nc2-1 was tested. Which growth did it give?
A: 0.253% (active)

Q: How did the growth turn out when CC1CCC2(C(=O)O)CCC3(C)C(=CCC4C5(C)CC(O)C(O)C(C)(CO)C5C(O)CC43C)C2C1C (stereo not given) was run?
A: 104% (inactive)

Q: How did the growth turn out when O=C(NC(=S)Nc1ccccn1)c1ccccc1 was run?
A: 97% (inactive)

Same assay, conditions: 100 µM

Q: S=P(N1CC1)(N1CC1)N1CC1 was tested. Which growth did it give?
A: 83% (inactive)
